In PubChem BioAssay (NCATS):
Results filed as inconclusive are left out. A number with no mark means an inactive call. Active and inactive are the calls of the source. The call rests on the fitted dose curve; in most records, active means well fitted inhibition curve with a large enough effect; inconclusive means small, poorly fitted or top-dose-only effect; inactive means flat fitted curve, though single readings scatter.

The compounds below were run against Calcium and integrin-binding protein 1 (Homo sapiens) (UniProt Q99828) (assay: Primary qHTS for Identification of Calcium Integrin Binding Protein 1 (CIB1) Competitor (AID 1508620;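 further: GST tagged CIB1 binding a fluorescein labelled alphaIIb integrin peptide tracer; top concentration of the series differs between compounds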)). Settings: CIB1-GST / FITC-alphaIIb peptide fluorescence polarization; series mostly up to 57.7 µM; activity change, negative = inhibition: at the top concentration.
Sequence of Calcium and integrin-binding protein 1 (Homo sapiens) (Q99828 whole entry, looked up): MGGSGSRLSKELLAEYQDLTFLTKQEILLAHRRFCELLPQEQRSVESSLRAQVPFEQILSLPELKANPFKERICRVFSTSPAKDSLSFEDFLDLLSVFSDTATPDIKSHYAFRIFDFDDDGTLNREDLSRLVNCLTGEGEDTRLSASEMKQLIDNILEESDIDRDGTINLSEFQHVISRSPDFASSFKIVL
Method in brief: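 CIB1-GST (1 uM final) and compound incubated 15 min at room temperature before adding FITC-alphaIIb peptide tracer (100 nM final). Competition for binding read by fluorescence polarization (ex 480, em 540) after another 15 min at room temperature.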
On the % scale 0 is the no-effect control and ±100 the full control effect.

SMILES	activity change, negative = inhibition	Potency
CC1C(=O)CC2C3C(O)CC(C(=O)O)C12CC3(C)C (configuration not stated)	0.24% [at 114 µM]	–
OC[C@H]1O[C@@H](Oc2ccc3c(c2)OC[C@H]2c4cc5c(cc4O[C@@H]32)OCO5)[C@H](O)[C@@H](O)[C@@H]1O	-0.311%	–
CC(O)(CC(=O)O)CC(=O)O[C@@H]1[C@@H](O)[C@H](OCCc2ccccc2)O[C@H](CO)[C@H]1O (some centres not stated)	4.23%	–
C[C@@H]1C[C@H](O[C@@H]2O[C@H](CO[C@@H]3OC[C@](O)(CO)[C@H]3O)[C@@H](O)[C@H](O)[C@H]2O)CC(C)(C)[C@H]1/C=C/[C@@H](C)O	-0.584%	–
CN(C)C/C=C/C(=O)Nc1ccc(C(=O)Nc2cccc(Nc3ncc(Cl)c(-c4c[nH]c5ccccc45)n3)c2)cc1	–	inactive
CC(=O)O[C@H]1CC[C@@]2(CI)C(=CC[C@@H]3[C@@H]2CC[C@]2(C)[C@@H]([C@H](C)CCCC(C)C)CC[C@@H]32)C1	2.02% [at 30.2 µM]	–
CC1CCC(=O)CC(O)C(O)CC(=O)O1 (configuration not stated)	-4.93% [at 114 µM]	–
Cc1coc2c1CC1OC1(C)CCC1OC1(C)C2 (configuration not stated)	2.45% [at 114 µM]	–
CC/C=C\C[C@H]1C(=O)C=C[C@@H]1CCCCCCCC(=O)O	-16.9% [at 114 µM]	–
COc1ccc(C(O[C@@H]2O[C@H](CO)[C@@H](O)[C@H](O)[C@H]2O)C(CO)Oc2ccc(/C=C/CO)cc2OC)cc1O (some centres not stated)	4.32%	–
CCOC(=O)c1ccc(N(C)c2csc(-c3ccccc3)n2)cc1	0.302% [at 114 µM]	–
Nc1nonc1C(=Nc1ccc(F)c(Cl)c1)NO	3.26% [at 114 µM]	–
